Results filed as inconclusive are left out. Calls of active or inactive are those of the source. Calls follow the shape of the dose curve; as a rule, active = well fitted curve in the direction sought with a large enough effect; inconclusive = small, poorly fitted or top-dose-only effect, or another doubt; inactive = no such curve, though single readings can be large; an effect the other way counts as inactive or inconclusive. Bridge positions count the residues as written; N and C are the ends. Square brackets hold non-standard residues; d marks the D form. Side chains are listed from the residue outwards. Peptide text beside a SMILES is read from it. * marks the point of attachment. Phg(4-OMe) = COc1ccc([C@H](N)C(=O)O)cc1; d(aIle) = CC[C@H](C)[C@@H](N)C(=O)O; d(aThr) = C[C@@H](O)[C@@H](N)C(=O)O; NMeF = CN[C@@H](Cc1ccccc1)C(=O)O; Isobutyryl = CC(C)C(=O)*
Columns and labels:
[1] = HPAF-II 24hr Apoptosis Induction qHTS against the NCATS CANVASS Library (AID 1347356); also: 0% is about no effect
In short: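 500 HPAF-II cells/well; compounds in 11-pnt qHTS; 24 h, 37 C/5% CO2; Caspase-Glo 3/7 added, 15 min RT dark; luminescence read. Doxorubicin control.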

[2] = HEK293 18hr Apoptosis Induction qHTS against the NCATS CANVASS Library (AID 1347357); also: 0% is about no effect
In short: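 HEK293 cells (500 per well, DMEM with 10% FBS) were treated with natural products, incubated 18 hours at 37 degrees C, then caspase-3/7 activity was read by Caspase-Glo luminescence after 15 min at room temperature.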

[3] = HPAF-II 12hr Apoptosis Induction qHTS against the NCATS CANVASS Library (AID 1347358); also: 0% is about no effect
In short: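 Caspase-Glo 3/7 luminescence (DEVD substrate) reports caspase activity in HPAF-II cells after 12 h compound treatment at 37 degrees C. Compounds were tested in an 11-point series. Doxorubicin served as control.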

[4] = HPAF-II 18hr Apoptosis Induction qHTS against the NCATS CANVASS Library (AID 1347360); also: 0% is about no effect
In short: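 HPAF-II cells (500/well, DMEM + 10% FBS) were exposed to compounds for 18 hours at 37 degrees C. Caspase-3/7 activity was then read by Caspase-Glo 3/7 luminescence after 15 min at room temperature.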

[5] = HEK293 12hr Apoptosis Induction qHTS against the NCATS CANVASS Library (AID 1347361); also: 0% is about no effect
In short: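 Read-out: Caspase-Glo 3/7 luminescence (DEVD substrate), 15 min RT. Preceded by 12 h compound exposure of HEK293, 500 cells/well, 11-pt qHTS titration; doxorubicin titration as control.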

[6] = KB-3-1 Cancer Cell Toxicity qHTS against the NCATS CANVASS Library (AID 1347366); also: nearly all actives have a fitted effect of over 75% in size; as to activity change, negative = cytotoxicity: series mostly up to about 46 µM; % is scaled to controls: 0 for no effect and ±100 for the full control effect
In short: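 KB-3-1 cells (500 cells/well) in DMEM + 10% FBS were treated with compounds for 72 hr at 37C, 5% CO2. Viability was read as CellTiter-Glo luminescence after 10 minutes at room temperature.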

[7] = qHTS for ATAD5 Agonist screened against the NCATS CANVASS Library (AID 1347367);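 also: luciferase reporter driven by ATAD5 which rises upon DNA damage; 0% is about no effect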
In short: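 HEK293T cells stably carrying an ATAD5-controlled luciferase reporter (2000 cells/well) attached for 5 hr, then received compounds in an 11-point series for 16hr at 37C. Luminescence was read after a 30 min room-temperature reagent step.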

[8] = G06 Cancer Cell Toxicity qHTS against the NCATS CANVASS Library (AID 1347368); also: nearly all actives have a fitted effect of over 60% in size; as to activity change, negative = cytotoxic: series mostly up to about 46 µM; % is scaled to controls: 0 for no effect and ±100 for the full control effect
In short: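 ATP luminescence (CellTiterGlo) readout of cytotoxicity. Canine G06 glioma cells, 500/well, 72 hr incubation at 37C with compounds; bortezomib titration served as control.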

[9] = MCF7 Cancer Cell Toxicity qHTS against the NCATS CANVASS Library (AID 1347369); as to activity change, negative = cytotoxicity: series mostly up to about 46 µM; % is scaled to controls: 0 for no effect and ±100 for the full control effect
In short: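 MCF7, 500 cells/well; cpds 11-pt qHTS; 72 hr, 37C/5% CO2; CellTiterGlo ATP luminescence.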

[10] = qHTS for ATAD5 Antagonist screened against the NCATS CANVASS Library (AID 1347370);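 also: HEK293T cells carrying an ATAD5 luciferase reporter co-treated with 10 µM 5-fluorouridine; series mostly up to about 46 µM; % is scaled to controls: 0 for no effect and ±100 for the full control effect; nearly all actives have a fitted effect of over 65% in size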
In short: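 HEK293T-ATAD5 luc reporter, 2000 cells/well; 5hr attach; cpd + 10 uM 5-FUrd; 16hr 37C, 5% CO2. Readouts: CellTiter-Fluor fluorescence (1hr), then Amplite luciferase luminescence (30min RT).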

[11] = molecular target: Nuclear receptor subfamily 1 group I member 3 (Homo sapiens) (UniProt Q14994); test: qHTS for Constitutive Androstane Receptor (CAR) Agonist screened against the NCATS CANVASS Library (AID 1347373);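 also: every well also contained 1.5 µM PK11195 alongside the test compound; 0% is about no effect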
Sequence of Nuclear receptor subfamily 1 group I member 3 (Homo sapiens) (Q14994 whole entry, looked up): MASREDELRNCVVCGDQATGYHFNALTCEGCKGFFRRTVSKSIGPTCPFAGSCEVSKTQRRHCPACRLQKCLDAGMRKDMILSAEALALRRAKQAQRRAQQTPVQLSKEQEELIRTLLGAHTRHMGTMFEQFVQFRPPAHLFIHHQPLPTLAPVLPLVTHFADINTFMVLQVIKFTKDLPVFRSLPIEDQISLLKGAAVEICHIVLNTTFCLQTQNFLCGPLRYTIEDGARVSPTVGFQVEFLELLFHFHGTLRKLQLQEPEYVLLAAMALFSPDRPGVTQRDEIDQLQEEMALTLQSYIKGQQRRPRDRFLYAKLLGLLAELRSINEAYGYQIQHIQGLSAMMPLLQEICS
In short: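 Luciferase read-out (ONE-Glo, 30 min RT) of CYP2B6-2.2kb promoter activity in double-stable HepG2-hCAR cells after 24hr compound exposure with 1.5uM PK11195 present; viability measured first by CellTiter-Fluor.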

[12] = 10-beta competent E. coli microbial cell viability qHTS against the NCATS CANVASS Library (AID 1347376); also: series mostly up to about 46 µM; 0% is about no effect
In short: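 Luminescence from BacTiter-Glo ATP detection served as the viability read-out; bacteria (0.2 OD) had been incubated overnight at 37C with pin-transferred compounds at 11 concentrations.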

[13] = qHTS for H2AX Agonists against the NCATS CANVASS Library (AID 1347378); also: 0% is about no effect
In short: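 CHO-K1 cells were plated overnight at 37C, then exposed to compounds (concentration series, 0.76% DMSO final) for 3 hr at 37C. Lysates received Eu-cryptate anti-pH2AX (S139) and d2 anti-H2AX antibodies; after 24 hr at room temperature, TR-FRET 665/620 nm ratio was read.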

[14] = Inflammasome Signaling qHTS Counterscreen: IL-1-beta AlphaLISA counterscreen against the NCATS CANVASS Library (AID 1347381);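 also: cell-free check with purified IL-1β in medium and no THP-1 cells; series mostly up to about 57 µM; 0% is about no effect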
In short: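 Here, no cellular stimulation occurs; compounds in an 11-point series meet 4 pg purified IL-1-beta directly. Bead-based AlphaLISA detection follows (1 h acceptor/antibody, then 30 min donor, dark, room temperature), with excitation at 680 nm.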

[15] = qHTS assay for small molecule disruptors of mitochondrial membrane potential screened against the NCATS CANVASS Library (AID 1347389); also: series mostly up to about 46 µM; % is scaled to controls: 0 for no effect and ±100 for the full control effect; nearly all actives have a fitted effect of over 60% in size
In short: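 Red/green fluorescence ratio read-out: J-aggregates ex 540/em 590 nm, monomers ex 490/em 535 nm. HepG2, 1 hr compound treatment, then 30 min Mito-MPS dye at 37C. 11-pt qHTS concentration series.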

[16] = Secretion counterscreen for inhibitors of the SERCaMP assay screened against the NCATS CANVASS Library (AID 1347390);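 also: light from luciferase secreted into medium read as a measure of general secretion; series mostly up to about 77 µM; % is scaled to controls: 0 for no effect and ±100 for the full control effect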
In short: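 SH-SY5Y cells expressing constitutively secreted GLuc, 1000 cells/well, attached 4 h at 37C, then exposed to compounds (0.001 - 77 uM, 11-pnt series) for 20 h. Coelenterazine added; luminescence read to flag secretory-pathway interferers.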

[17] = Viability qHTS for inhibitors of the SERCaMP assay screened against the NCATS CANVASS Library (AID 1347400); also: series mostly up to about 92 µM; % is scaled to controls: 0 for no effect and ±100 for the full control effect; nearly all actives have a fitted effect of over 70% in size
In short: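 CellTiter-Glo luminescence readout after 48 h compound exposure (11-pnt qHTS series) of SH-SY5Y-GLuc SERCaMP MJH297 cells seeded at 1000 cells/well; bortezomib positive control.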

[18] = Redox Reaction Profiling qHTS: Assay Interference Panel against the NCATS CANVASS Library (AID 1347401); also: potency is read from the fitted curve at half-maximal effect;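 as to activation (redox signal): 100% = activation by 2 µM chloranil control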
In short: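 Quantitative HTS over an 11-point series was run in HEPES pH 7.3 with 50 mM NaCl, 200 uM DTT and 5 uM resazurin. Initial and 15-min resorufin fluorescence readings were taken.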

[19] = HEK-293 Cancer Cell Toxicity qHTS against the NCATS CANVASS Library (AID 1347355); also: series mostly up to about 46 µM; nearly all actives have a fitted effect of over 65% in size
In short: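 1000 cells/well, 4 h pre-incubation 37 °C/5% CO2; 11-pnt titration; 72 h; CellTiter-Glo 15 min RT, luminescence.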

[20] = qHTS for Activators of p53 Stress Response Pathway screened against the NCATS CANVASS Library (AID 1347388); also: 0% is about no effect
In short: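 p53RE-bla HCT-116 cells (4000/well) were plated 5 h at 37C, exposed to compounds for 16 h at 37C over an 11-point concentration series, then loaded with CCF4 for 2 h at room temperature; 460/530 nm emission ratio read.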

COc1cc(C2OCC3C(c4ccc(O)c(OC)c4)OCC23)ccc1O (configuration not stated)
inactive: caspase activation [1] 1.94% [at 9.19 µM] | caspase activation [2] 1.93% [at 9.19 µM] | caspase activation [3] 6.04% [at 9.19 µM] | caspase activation [4] -1.71% [at 9.19 µM] | caspase activation [5] 3.13% [at 9.19 µM] | outcome [6] inactive [at 9.19 µM] | activation [7] 3.68% [at 9.19 µM] | outcome [8] inactive [at 9.19 µM] | activity change, negative = cytotoxicity [9] -7.78% [at 9.17 µM] | activity change, negative = inhibition [10] -9.99% [at 9.19 µM] | activation [11] 1.13% [at 9.19 µM] | activity change, negative = cytotoxic [12] -5.45% [at 9.19 µM] | activation [13] -3.74% [at 15.3 µM] | activity change, negative = inhibition [14] -8.43% [at 11.5 µM] | activity change, negative = depolarization [15] 2.39% [at 9.19 µM] | activity change, negative = inhibition [16] 27.5% [at 15.3 µM] | activity change, negative = cytotoxicity [17] -10.2% [at 18.4 µM] | activation (redox signal) [18] -17.9% [at 11.4 µM]

CC[C@H](C)[C@H]1NC(=O)[C@@H](NC(=O)C(C)C)[C@@H](C)OC(=O)[C@H](COC(=O)CNC(C)=O)NC(=O)[C@@H]([C@@H](C)O)NC(=O)[C@H](Cc2ccccc2)N(C)C(=O)[C@H](c2ccc(OC)cc2)NC1=O (Isobutyryl-T[d(aIle)][Phg(4-OMe)][NMeF][d(aThr)]S([Gly-Ac]); ester 1-C)
inactive: Potency [19] | outcome [1] | Potency [2] | Potency [3] | Potency [4] | outcome [5] | Potency [6] | Potency [7] | Potency [8] | Potency [9] | Potency [10] | Potency [11] | outcome [12] | Potency [13] | outcome [14] | Potency [20] | Potency [15] | Potency [16] | Potency [17] | Potency [18]

C[C@H]1C=C[C@H]2CCCC[C@@H]2[C@H]1C(=O)[C@H]1CC2=C(C(=O)O)CCN2C1=O
inactive: Potency [19] | outcome [1] | Potency [2] | Potency [3] | Potency [4] | outcome [5] | Potency [6] | Potency [7] | Potency [9] | Potency [10] | Potency [11] | outcome [12] | Potency [13] | outcome [14] | Potency [20] | Potency [15] | Potency [16] | Potency [18]

CCCc1c2c([nH]c(=O)c1C)C(=O)c1[nH]c(=O)c(C)c(CCC)c1C2=O
inactive: Potency [19] | outcome [1] | Potency [2] | Potency [3] | Potency [4] | outcome [5] | Potency [6] | Potency [7] | Potency [9] | Potency [10] | Potency [11] | outcome [12] | outcome [14] | Potency [20] | Potency [16] | Potency [17]
active: Potency [18] 857 nM

COC(=O)[C@@]12Oc3cccc(O)c3C(O)=C1C(=O)C[C@H](C)[C@H]2O
inactive: Potency [19] | outcome [1] | Potency [2] | Potency [3] | Potency [4] | outcome [5] | Potency [6] | Potency [7] | Potency [8] | Potency [9] | Potency [10] | Potency [11] | outcome [12] | Potency [13] | outcome [14] | Potency [20] | Potency [15] | Potency [17] | Potency [18]
